Hits are enriched below; roughly 1.3% of the tested compounds scored in any of these assays.
Rce1 inh: yeast Ras-converting enzyme inhibition; Q03530; yeast membranes, quenched prenylated peptide cleavage fluorescence; calls only; hit rate 0.27% among 290,000; AID 2563;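 active means fall in fluorescence gain of 50% or more versus controls, with final raw signal at or below 3038400; inconclusive means same 50% fall but final raw signal above 3038400; inactive means fall in fluorescence gain under 50%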;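 further: plate controls were neutral control wells for no effect and wells lacking membranes for full effect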
Target sequence (Q03530 whole entry, looked up): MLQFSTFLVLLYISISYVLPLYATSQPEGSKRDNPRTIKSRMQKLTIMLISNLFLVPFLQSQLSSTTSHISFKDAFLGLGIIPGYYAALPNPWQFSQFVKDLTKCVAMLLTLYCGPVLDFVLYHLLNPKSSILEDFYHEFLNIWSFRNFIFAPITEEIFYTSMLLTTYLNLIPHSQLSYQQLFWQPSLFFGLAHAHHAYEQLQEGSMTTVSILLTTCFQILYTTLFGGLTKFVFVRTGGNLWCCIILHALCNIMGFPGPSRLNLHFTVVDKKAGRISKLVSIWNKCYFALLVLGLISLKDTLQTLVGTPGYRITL
PGC1a acetyl inh: lowers PGC1a acetylation signal in U2OS cells; inhibition, % at 15.6 µM; hit rate 0.17% among 350,000; AID 651687; AlphaScreen anti-acetyl-lysine; with virally co-expressed GCN5 acetyltransferase;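 active means every replicate shows inhibition of at least 40%; inconclusive means mean inhibition at least 40% but some replicate below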;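 further: 0% = neutral control wells and 100% = positive control wells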
AI-2 QS modul: modulates the Vibrio harveyi AI-2 quorum sensing system; Vibrio harveyi JMH597 AI-2 luminescence/OD600 ratio, 9 h; stronger effect = lower value; strain lacks LuxN and CqsS sensors; 0 = neutral-control median; activity change, % at 7.5 µM; hit rate 0.4% among 300,000; AID 2094; in the data active means activity change below about -75%, passing the limit was not always enough; inconclusive means no clear call, values can overlap the other calls;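 further: luminescence divided by OD600 gain over 9 h not by final OD600 alone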
C2C12 statin: suppressors of simvastatin-induced myotoxicity in C2C12 myotubes. hit rate 0.78% among 330,000. ATP luminescence, 48 h; scaled: DMSO 0, geranylgeraniol control 100. rescue of ATP level, % at 7.49 µM;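 active means mean ATP rescue above about 67%, or every replicate alone reaching that limit, limit read from the data, passing the limit was not always enough; inconclusive means no clear call, values can overlap the other calls; inactive means mean under the limit and some replicate under it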;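 further: myotubes were challenged with 10 µM simvastatin during compound exposure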
HIF activator: HIF pathway transcriptional activation; U2OS HRE-luciferase reporter, luminescence; normalized: DMSO 0%, desferrioxamine 100%; activation, % at 7.5 µM (by protocol); hit rate 0.32% among 300,000;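 active means mean activation of at least 10% of the iron chelator positive control signal, with at least half of replicates also reaching 10%; inconclusive means mean and replicate majority disagree about reaching 10%; inactive means mean and most replicates under 10%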
Active calls of the source: *; i = inactive; ? = inconclusive; nt = no result shown; + = active, no number; ! = repeats disagree.

SMILES	Rce1 inh	PGC1a acetyl inh	AI-2 QS modul	C2C12 statin	HIF activator
COc1ccc(NC(=O)Nc2cccc3c2O[C@@H](CN(C)C(=O)Nc2cccc4ccccc24)[C@@H](C)CN([C@@H](C)CO)C3=O)cc1	nt	2	nt	31	nt
C[C@H]1CN([C@@H](C)CO)C(=O)Cc2cc(NC(=O)CCC(F)(F)F)ccc2O[C@H]1CN(C)Cc1ccc(Oc2ccccc2)cc1	nt	2	nt	10	nt
CCc1ccc(S(=O)(=O)/N=C2\C=C(Nc3ccc(O)cc3)C(=O)c3ccccc32)cc1	i	63*	-1	-773	-7
O=C(Nc1ccc2oc(-c3ccncc3)nc2c1)c1ccc([N+](=O)[O-])o1	i	nt	24	145*	-2
C[C@H]1CN([C@@H](C)CO)C(=O)c2cc(-c3cccc(F)c3)cnc2O[C@H]1CN(C)CC1CCOCC1	nt	4	nt	-5	nt
COc1ccc(C(=O)Nc2ccc3c4c(cccc24)CC3)cc1	i	86*	-7	nt	2
O=C(N/N=C/c1ccccc1)c1ccco1	i	2	7	-1	2
C[C@H]1CN([C@@H](C)CO)C(=O)Cc2cc(NS(=O)(=O)c3ccc(Cl)cc3)ccc2O[C@@H]1CN(C)Cc1ccc(-c2ccccc2)cc1	nt	-4	nt	21	nt
CCn1cc(C(=O)N[C@H](C)c2ccccc2)c(=O)c2cc(F)c(N3CCN(C)CC3)cc21	+	-1	7	nt	-1
Cc1cccc(C(=O)N(Cc2cccs2)C2CCS(=O)(=O)C2)c1 (configuration not stated)	i	14	17	2	nt
CCOC(=O)c1cc(NC(=O)Nc2ccccc2Cl)c(C)nc1C	i	8	3	nt	0
CCOC(=O)COc1nc2c(c(-c3ccco3)c1C#N)CCc1ccccc1-2	i	-6	8	nt	0
N#CC1=C(N)Oc2n[nH]c(-c3ccccc3)c2C12C(=O)Nc1ccccc12 (configuration not stated)	i	9	22	-2	0
COc1ccc(NC(=O)Nc2ccc3c(c2)C(=O)N([C@@H](C)CO)C[C@H](C)[C@H](CN(C)C(=O)C2CCCCC2)OCCCC[C@H](C)O3)cc1	nt	0	nt	79*	nt
O=C(N[C@H]1CC[C@H](CCNC(=O)C2CCOCC2)O[C@H]1CO)c1ccccn1	nt	-4	nt	-4	nt
O=C(C[C@@H]1C[C@@H]2c3cc(NC(=O)NC4CCCC4)ccc3O[C@@H]2[C@H](CO)O1)NCc1cccnc1	nt	-7	nt	nt	nt
COc1cc2c(cc1OC)C(C)N(C(=O)CCNC(=O)c1ccccc1)CC2 (configuration not stated)	+	6	-15	4	-1
O=C(c1cccnc1)N1CC2(C1)[C@@H](c1ccccc1)[C@@H](CO)N2C(=O)c1cccnc1	nt	1	nt	nt	nt
Nc1nc(-c2ccco2)nn1C(=O)CCc1ccccc1	i	0	6	113*	0
CC(C)c1cc(C(=O)Nc2ccc3c(c2)OCO3)no1	i	0	-32	83*	3
COc1ccc(-c2cc(CS(=O)(=O)c3ccccc3)on2)cc1	i	-12	9	5	5
NC(=O)CCc1c[nH]c2ccccc12	i	-4	14	109*	0
COc1ccc(N=C2SCC(c3ccc(C)cc3)=NN2CCO)cc1	i	78*	-15	-31	0
COc1ccc(C(=O)NCC(=O)N2CCC(C)CC2)cc1OC	i	1	16	90*	-3
CCOc1ccc(NC(=O)C2CCN(S(=O)(=O)c3ccc4c(c3)N(C(C)=O)CCO4)CC2)cc1	i	-8	-2	-8	25*
SMILES	Rce1 inh	PGC1a acetyl inh	AI-2 QS modul	C2C12 statin	HIF activator
O=C(CSc1nnc2c(n1)[nH]c1ccc(F)cc12)OCc1ccccc1	i	11	-5	85*	0
COc1ccc(NC(=O)N(C)C[C@H]2Oc3c(NS(=O)(=O)c4cccs4)cccc3C(=O)N([C@@H](C)CO)C[C@H]2C)cc1	nt	-9	nt	88*	nt
Cc1ccc(S(=O)(=O)N(C)C[C@H]2Oc3ccc(NS(C)(=O)=O)cc3C(=O)N([C@H](C)CO)C[C@@H]2C)cc1	nt	-1	nt	nt	nt
COc1ccc(N2CCN(c3ccc(N4C(=O)CC(C)C4=O)cc3[N+](=O)[O-])CC2)cc1 (configuration not stated)	i	-3	47	-11	66*
Cc1cc(C)n(-c2nc3ccccc3c(=O)n2OCC(=O)N(C)C)n1	+	8	-2	-11	0
CCOC(=O)c1cnn(-c2ncnc3c2cnn3Cc2ccccc2)c1N	i	nt	36	nt	0
O=C(Cn1c(=O)sc2ccccc21)Nc1ccccc1	i	-13	13	42	0

High-throughput results (PubChem)
